Experimental data as given in PubChem BioAssay (NCATS).
Values joined by “and” are separate entries in the source; they are usually repeats but may differ in a detail not shown here. Equal values may be shown once. Inconclusive results are not listed. A call without a number means that no potency is given here. Some compounds were tested as several samples or in several runs, with calls that do not always agree. Unmarked numbers belong to inactive results. Active and inactive are the calls of the source. Calls follow the shape of the dose curve; as a rule, active = well fitted curve in the direction sought with a large enough effect; inconclusive = small, poorly fitted or top-dose-only effect, or another doubt; inactive = no such curve, though single readings can be large; an effect the other way counts as inactive or inconclusive.

Assays:
CRL-7250 = normal cell line; assay: Cytotoxic Profiling of Annotated Libraries Using Quantitative High-Throughput Screening (AID 1296008); conditions: Five cell lines viability, CellTiter-Glo ATP luminescence, 48-72 h; max response: active compounds read low; also: nearly all actives have a fitted effect of over 60% in size; also: potency is read from the fitted curve at half-maximal effect
Procedure, shortened: (§1)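 Compounds were pin-transferred onto cells and incubated 48 or 72 hr at 37 degree Celsius, 95% humidity. CellTiter-Glo was added, plates sat 10 min at room temperature, then ATP-coupled luminescence was imaged as the viability read-out.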

HEK293 = assay: as above; conditions: Five cell lines viability, CellTiter-Glo ATP luminescence, 48-72 h; max response: active compounds read low
Procedure, shortened: as §1

HaCat [1] = assay: as above; conditions: Five cell lines viability, CellTiter-Glo ATP luminescence, 48-72 h; max response: active compounds read low
Procedure, shortened: as §1

KB-3-1 = assay: as above; conditions: Five cell lines viability, CellTiter-Glo ATP luminescence, 48-72 h; max response: active compounds read low
Procedure, shortened: as §1

NIH3T3 [2] = assay: as above; conditions: Five cell lines viability, CellTiter-Glo ATP luminescence, 48-72 h; max response: active compounds read low
Procedure, shortened: as §1

HEK293T [3] = assay: qHTS assay to identify novel small-molecules to repurpose for Merkel cell carcinoma treatment (AID 1296009); conditions: MCC and control cell lines, CellTiter-Glo viability, 72 h; at 44.8 µM (top of the series) unless noted; also: nearly all actives have a fitted effect of over 60% in size; also: potency is read from the fitted curve at half-maximal effect
Procedure, shortened: (§2)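 Cells exposed to NPC (8-point) and MIPE (11-point) compound dilutions for 72 hr at 37 degree celsius; viability read by CellTiter-Glo luminescence, normalized to no-cell and DMSO in-plate controls.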

MKL-2 = assay: as above; conditions: MCC and control cell lines, CellTiter-Glo viability, 72 h; series mostly up to 46 µM
Procedure, shortened: as §2

NIH3T3 [4] = assay: as above; conditions: MCC and control cell lines, CellTiter-Glo viability, 72 h; at 44.8 µM (top of the series) unless noted
Procedure, shortened: as §2

WaGa = assay: as above; conditions: MCC and control cell lines, CellTiter-Glo viability, 72 h; series mostly up to 46 µM
Procedure, shortened: as §2

C33A = assay: Primary qHTS to identify gynecologic anti-cancer compounds using libraries of approved drugs and bioactive compounds (AID 1345084); conditions: Gynecologic cancer cell panel viability, ATPlite luminescence, 48 h; series mostly up to 57.5 µM; also: nearly all actives have a fitted effect of over 55% in size
Procedure, shortened: (§3)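 In this quantitative HTS, cell killing is estimated from loss of ATP-dependent luciferase light. Cells see five compound concentrations over a 48 h exposure.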

CASKI = assay: as above; conditions: Gynecologic cancer cell panel viability, ATPlite luminescence, 48 h; series mostly up to 57.5 µM
Procedure, shortened: as §3

Es-2 = assay: as above; conditions: Gynecologic cancer cell panel viability, ATPlite luminescence, 48 h; series mostly up to 57.5 µM
Procedure, shortened: as §3

HeLa = assay: as above; conditions: Gynecologic cancer cell panel viability, ATPlite luminescence, 48 h; series mostly up to 57.5 µM
Procedure, shortened: as §3

Hek293T [5] = assay: as above; conditions: Gynecologic cancer cell panel viability, ATPlite luminescence, 48 h, control line for the selectivity index; series mostly up to 57.5 µM
Procedure, shortened: as §3

MCC-13 = assay: qHTS assay to identify novel small-molecules to repurpose for Merkel cell carcinoma treatment (AID 1296009); conditions: MCC and control cell lines, CellTiter-Glo viability, 72 h; series mostly up to 46 µM; also: nearly all actives have a fitted effect of over 60% in size; also: potency is read from the fitted curve at half-maximal effect
Procedure, shortened: as §2

MKL-1 = assay: as above; conditions: MCC and control cell lines, CellTiter-Glo viability, 72 h; series mostly up to 46 µM
Procedure, shortened: as §2

UISO = assay: as above; conditions: MCC and control cell lines, CellTiter-Glo viability, 72 h; series mostly up to 46 µM
Procedure, shortened: as §2

HACAT [6] = assay: as above; conditions: MCC and control cell lines, CellTiter-Glo viability, 72 h; series mostly up to 44.8 µM
Procedure, shortened: as §2

MCC-26 = assay: as above; conditions: MCC and control cell lines, CellTiter-Glo viability, 72 h; series mostly up to 46 µM
Procedure, shortened: as §2

CAOV3 = assay: Primary qHTS to identify gynecologic anti-cancer compounds using libraries of approved drugs and bioactive compounds (AID 1345084); conditions: Gynecologic cancer cell panel viability, ATPlite luminescence, 48 h; series mostly up to 57.5 µM; also: nearly all actives have a fitted effect of over 55% in size
Procedure, shortened: as §3

SMILES: CNC(=O)c1ccc(N2C(=S)N(c3cnc(C#N)c(C(F)(F)F)c3)C(=O)C23CCC3)cc1F
- max response (CRL-7250): -2.94%
- outcome (CRL-7250): inactive
- outcome (HEK293): inactive
- max response (HaCat [1]): -2.38% and -0.362%
- max response (KB-3-1): -8.3%
- outcome (KB-3-1): inactive
- max response (NIH3T3 [2]): 0.376%
- outcome (NIH3T3 [2]): inactive
- outcome (HEK293T [3]): inactive
- Potency (MKL-2): 26.4 µM (active)
- outcome (NIH3T3 [4]): inactive
- Potency (WaGa): 9.35 µM (active)
- Potency (C33A): inactive
- Potency (CASKI): inactive
- Potency (Es-2): inactive
- Potency (HeLa): inactive
- Potency (Hek293T [5]): inactive

SMILES: c1ccc2c(CCNc3ccc(Nc4ccncc4)cc3)c[nH]c2c1
- Potency (CRL-7250): 10.5 µM (active)
- Potency (HEK293): 1.05 µM (active) and 2.31 µM (active)
- Potency (HaCat [1]): 11.8 µM (active)
- max response (HaCat [1]): 2.65%
- Potency (KB-3-1): 23.5 µM (active)
- Potency (NIH3T3 [2]): 16.6 µM (active) and 11.6 µM (active)
- Potency (MCC-13): 20.9 µM (active)
- Potency (MKL-1): 9.35 µM (active)
- Potency (MKL-2): 5.9 µM (active)
- Potency (UISO): 13.2 µM (active)
- Potency (WaGa): 7.43 µM (active)
- Potency (HeLa): inactive

SMILES: CN(C1CCc2c(c3ccccc3n2CC(=O)O)C1)S(=O)(=O)c1ccc(F)cc1 (stereo unspecified)
- max response (CRL-7250): 3.48% and -10.1%
- outcome (CRL-7250): inactive
- max response (HEK293): -3% and -8.76%
- outcome (HEK293): inactive
- max response (HaCat [1]): -11.8% and -5.06%
- outcome (HaCat [1]): inactive
- max response (KB-3-1): 7.37%
- outcome (KB-3-1): inactive
- outcome (NIH3T3 [2]): inactive
- Potency (HACAT [6]): inactive
- outcome (HEK293T [3]): inactive
- Potency (MCC-13): inactive
- Potency (MKL-1): inactive
- outcome (NIH3T3 [4]): inactive
- Potency (UISO): inactive
- Potency (WaGa): 5.9 µM (active)
- Potency (C33A): inactive
- Potency (CASKI): inactive
- Potency (Es-2): inactive
- Potency (HeLa): inactive
- Potency (Hek293T [5]): inactive

SMILES: C[C@]12CC[C@H](O)CC1=CCC1C2CC[C@]2(C)C(n3cnc4ccccc43)=CCC12 (stereo partly specified)
- max response (CRL-7250): -7.08%
- Potency (HEK293): 14.6 µM (active)
- max response (HEK293): -24.7%
- max response (HaCat [1]): 2.2%
- max response (KB-3-1): 0.714%
- max response (NIH3T3 [2]): 3.78% and -16%
- Potency (MCC-13): inactive
- Potency (MCC-26): inactive
- Potency (MKL-1): inactive
- Potency (UISO): inactive
- Potency (WaGa): inactive
- Potency (C33A): inactive
- Potency (CAOV3): inactive
- Potency (CASKI): inactive
- Potency (Es-2): inactive
- Potency (HeLa): inactive
- Potency (Hek293T [5]): inactive

SMILES: COc1cc(-c2nn(C3CCC(N4CCN(C(C)=O)CC4)CC3)c3ncnc(N)c23)ccc1NC(=O)c1cc2ccccc2n1C (stereo unspecified)
- max response (CRL-7250): -38.4%
- max response (HEK293): -12.7%
- Potency (HaCat [1]): 3.66 µM (active)
- max response (HaCat [1]): -22.8%
- Potency (KB-3-1): 20.6 µM (active)
- max response (KB-3-1): -0.49%
- max response (NIH3T3 [2]): -32.1% and -29.8%
- Potency (MKL-1): 3.72 µM (active)
- Potency (MKL-2): inactive
- Potency (UISO): 18.7 µM (active)
- Potency (C33A): inactive
- Potency (Es-2): inactive
- Potency (HeLa): inactive
- Potency (Hek293T [5]): inactive

SMILES: O=c1c2ccccc2nc2n1CCc1c-2[nH]c2ccccc12
- max response (CRL-7250): 3.31%
- max response (HEK293): -12.5%
- max response (HaCat [1]): -7.58%
- outcome (HaCat [1]): inactive
- max response (KB-3-1): 4.3% and 8.09%
- max response (NIH3T3 [2]): 0.849% and 0.542%
- Potency (HACAT [6]): inactive
- Potency (MCC-13): inactive
- Potency (MCC-26): inactive
- Potency (MKL-1): inactive
- Potency (MKL-2): inactive
- Potency (WaGa): inactive
- Potency (C33A): inactive
- Potency (CASKI): inactive
- Potency (Es-2): inactive
- Potency (HeLa): inactive
- Potency (Hek293T [5]): inactive

SMILES: Clc1cccc(-c2nnnn2Cc2cccnc2)c1Cl
- max response (CRL-7250): -2.93%
- Potency (HEK293): 26.4 µM (active)
- max response (HEK293): -0.348%
- max response (HaCat [1]): 3% and -9.84%
- outcome (KB-3-1): inactive
- max response (NIH3T3 [2]): -9.84% and -14.4%
- Potency (MCC-13): inactive
- Potency (MCC-26): inactive
- Potency (MKL-1): inactive
- Potency (MKL-2): inactive
- Potency (UISO): inactive
- Potency (WaGa): inactive
- Potency (C33A): inactive
- Potency (CASKI): inactive
- Potency (Es-2): inactive
- Potency (HeLa): inactive
- Potency (Hek293T [5]): inactive

SMILES: C1Cc2[nH]nc(-c3nn[nH]n3)c2C1
- max response (CRL-7250): -5.71% and 4.92%
- max response (HEK293): 2.99%
- outcome (HEK293): inactive
- max response (HaCat [1]): -5.07%
- outcome (HaCat [1]): inactive
- max response (KB-3-1): 5.58%
- outcome (KB-3-1): inactive
- outcome (NIH3T3 [2]): inactive
- Potency (HACAT [6]): inactive
- outcome (HEK293T [3]): inactive
- Potency (MCC-13): inactive
- Potency (MCC-26): inactive
- Potency (MKL-1): inactive
- Potency (MKL-2): inactive
- outcome (NIH3T3 [4]): inactive
- Potency (UISO): inactive
- Potency (WaGa): inactive
- Potency (C33A): inactive
- Potency (CASKI): inactive
- Potency (Es-2): inactive
- Potency (HeLa): inactive
- Potency (Hek293T [5]): inactive

SMILES: CCNC(=O)Nc1ccc2ncc(Nc3ccc(C)cc3)nc2n1
- max response (CRL-7250): -2.45%
- outcome (CRL-7250): inactive
- max response (HEK293): 1.18% and 1.8%
- max response (HaCat [1]): -7.35% and 2.38%
- max response (KB-3-1): -0.0839%
- outcome (KB-3-1): inactive
- max response (NIH3T3 [2]): 4.76% and -10.1%
- Potency (MCC-13): inactive
- Potency (C33A): inactive
- Potency (CASKI): inactive
- Potency (Es-2): inactive
- Potency (HeLa): inactive
- Potency (Hek293T [5]): inactive

SMILES: CC(=O)OCC(=O)[C@@]1(O)[C@H](C)C[C@H]2[C@@H]3C=C(C)C4=Cc5c(cnn5-c5ccccc5)C[C@]4(C)[C@@H]3[C@@H](O)C[C@@]21C
- Potency (CRL-7250): 20.9 µM (active)
- Potency (HEK293): 13.2 µM (active)
- max response (HaCat [1]): -6.31%
- outcome (KB-3-1): inactive
- Potency (NIH3T3 [2]): 14.8 µM (active)
- Potency (MCC-13): inactive
- Potency (MCC-26): inactive
- Potency (MKL-1): inactive
- Potency (MKL-2): 7.43 µM (active)
- Potency (UISO): inactive
- Potency (WaGa): inactive
